# Experimental data from PubChem BioAssay AID504321 (NMMLSC, 2011).
# Values without a mark were called inactive. Active and inactive are the calls of the source.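 Rule for the calls: active = GFP response vs DMSO above 150% with enough events counted; inconclusive = fewer than 70 events counted for a yeast strain; inactive = the rest.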
# Test: yeast MEP2-GFP fusion level changes, TOR pathway – flow cytometry, third cherry pick, S. cerevisiae, confirmation (AID 504321);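 note: median per-cell GFP fluorescence by flow cytometry across all yeast cells; ratio of sample to DMSO median GFP so 100% equals the DMSO level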
# Conditions: S. cerevisiae MEP2-GFP strain, 3 h, at 10 µM, stronger effect = higher value
row,Compound,GFP response vs DMSO
1,CN1CCN(C(=O)c2cc(COc3ccc(F)cc3Cl)on2)CC1c1ccccc1 (stereo not given),101%
2,Cc1ccc(Nc2cc(=O)[nH]c(=O)[nH]2)cc1Cl,101%
3,COc1ccc(OC)c(N/C(C)=C/C(=O)c2ccccc2)c1,114%
4,COc1ccccc1-c1cc(C(F)(F)F)nc(S(=O)(=O)CCCC(=O)NC(C)C)n1,110%
5,C=CCNc1nc(N)c([N+](=O)[O-])c(Nc2cccc(Cl)c2)n1,108%
6,Nc1[nH]c(=O)nc(Nc2ccccc2)c1N=O,108%
7,COc1ccccc1OCc1cc(C(=O)N2CCN(C)C(c3ccccc3)C2)no1 (stereo not given),110%
8,C/C(=C\C(=O)c1ccccc1)Nc1ccc(O)cc1,105%
9,C=CCNc1ncnc2ccc(Br)cc12,110%
10,NC(=O)COc1cccc2cccnc12,108%
11,COc1ccc(OC)c(Nc2nc(NCCC(C)C)nc(N)c2[N+](=O)[O-])c1,108%
12,CC(=O)NC(C)c1cc(Cl)c2cccnc2c1O (stereo not given),99%
13,Cn1cccc1C(=O)Nc1nc(-c2ccccn2)cs1,101%
14,CCC(C)Nc1nc(N)c([N+](=O)[O-])c(Nc2ccccc2OC)n1 (stereo not given),114%
15,Cc1nc2c(O)cccc2cc1CO,103%
16,CNc1nc(N)c([N+](=O)[O-])c(Nc2cccc(Cl)c2)n1,170% (active)
17,CCOC(=O)CS(=O)(=O)c1nc(-c2ccccc2)cc(C(F)(F)F)n1,151% (active)
18,Cc1ccc2c(Cl)cc(Cl)c(OCC(=O)O)c2n1,108%
19,COc1ccccc1-c1cc(C(F)(F)F)nc(S(=O)(=O)CCCC(=O)O)n1,110%
20,CC1=CN2C(=N)/C(=C/c3ccc([N+](=O)[O-])o3)C(=O)N=C2S1,5270% (active)
